# Source: PubChem BioAssay (several laboratories)
# CCHF vOTU inh: CCHFV vOTU protease inhibition. 370,000 compounds, 0.55% hits. Pep-AMC fluorescence. inhibition, % at 11.5 µM; also: 0% = vehicle wells with enzyme and 100% = no enzyme wells
# RecA intein inh: Mtb RecA intein splicing inhibition. P9WHJ3. cell-free RecA intein splicing, fluorescence. inhibition, % (concentration not given with the values). 290,000 compounds, 0.75% hits; in the data active = inhibition above about 30%;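 also: 0% = vehicle wells and 100% = reference inhibitor control wells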
# GDH-TPI counter: GDH-TPI coupled enzyme inhibition counter-screen; GDH-TPI coupled enzyme counterscreen, NADH absorbance; inhibition, % at 4.8 µM; 360,000 compounds, 1.2% hits; AID 588335;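 also: 0% = DMSO wells and 100% = wells lacking the enzyme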
# Mtb FBA inh: inhibitors of M. tuberculosis fructose-bisphosphate aldolase | 360,000 compounds, 2.3% hits | AID 588726 | purified M. tuberculosis FBA, fluorescence read-out | inhibition, % at 1 µM | P9WQA3; in the data active = inhibition above about 27%;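 also: 0% = vehicle and 100% = reference inhibitor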
# Active calls of the source: *; i = inactive; . = not tested or not shown; + = active, no number. Sampled rows, rich in hits. Any-hit rate of the full collection: about 4.2%. Rule as the data show it, unless noted: active = inhibition above about 30%; inactive = the rest.
SMILES,CCHF vOTU inh,RecA intein inh,GDH-TPI counter,Mtb FBA inh
COc1ccc(S(=O)(=O)NNC(=O)c2ccccc2-n2cccc2)cc1,14.6,-2.9,-6.1,-3.7
COc1cc(/C=N/NC(=O)/C(=C\c2ccc([N+](=O)[O-])cc2)NC(=O)c2ccccc2)cc(OC)c1O,-1.8,-1.5,43.1*,-1.5
Cc1ccc(/C=C/C(=O)Nc2ccc(S(=O)(=O)Nc3ncccn3)cc2)cc1,-2.0,-1.8,16.7,4.6
O=C1c2cnc3nc(SCc4cccc(Cl)c4)nn3c2CC2c3ccccc3CCN12 (centres undefined),-5.9,-9.3,-7.6,1.1
CCOC(=O)C1CCN(C(=O)C2COc3ccccc3O2)CC1 (centres undefined),6.1,-1.5,-9.2,-2.0
Cc1[nH]nc2c1C(c1ccc(F)cc1)C(C#N)=C(N)O2 (centres undefined),-0.3,.,-4.5,4.6
O=C(CN1C(=O)NC2(CCOc3ccccc32)C1=O)N1CCCCC1 (centres undefined),12.0,.,6.3,3.9
c1ccc(C2Nc3ccccc3-c3nc4ccccc4n32)nc1 (centres undefined),-169.1,-12.0,4.5,118.9*
CC(C)c1cc(Cn2c3ccccc3c(=O)n2C(C)Cn2cc(C3=CCCCC3)nn2)on1 (centres undefined),-13.4,.,.,.
O=C(CN1C(=O)S/C(=C/c2cccs2)C1=O)N1CCOCC1,8.3,-1.7,37.3*,-0.1
O=C(NCCS(=O)(=O)c1ccc(Br)cc1)c1c(F)cccc1F,7.5,-0.3,3.7,1.8
N#Cc1ccsc1NC(=O)C1CCCN1S(=O)(=O)c1cccs1 (centres undefined),-3.5,-0.2,1.1,-2.1
COCCN(Cc1ccccc1)C(=O)c1ccc(C(=O)c2ccccc2)cc1,9.9,.,1.8,0.1
Cc1cc(C)n2nc(-c3ccccc3)cc2n1,0.2,2.3,6.4,9.0
Cc1ccc(C(=O)O)cc1NC(=S)NC(=O)c1ccc(COc2ccccc2)cc1,0.7,12.4,1.3,1.2
O=C(COc1ccc([N+](=O)[O-])cc1)Nc1nnc(-c2cccnc2)s1,1.3,-0.9,35.1*,-2.0
COc1ccc(C2CC(c3ccccc3)=NN2c2ccc(S(N)(=O)=O)cc2)cc1 (centres undefined),-252.2,-10.9,10.7,+
O=C(/C=C/c1cccnc1)/C=C/c1cccnc1,-12.6,.,33.1*,0.5
Cc1cc(-c2ccccc2)nc(=O)[nH]1,-7.3,.,5.3,1.3
Cc1ccc2[nH]c(=O)c(CN(CCc3ccccc3)Cc3nnnn3CC3CCCO3)cc2c1 (centres undefined),15.0,3.9,5.7,7.3
COc1cc(OC)c(NC(=O)c2cc3ccccc3cc2O)cc1Cl,10.5,.,18.5,6.8
COc1cc(C(=O)NN=Cc2ccc(N(CCCl)CCCl)cc2)cc(OC)c1OC,-0.1,.,60.8*,9.0
COc1cc(/C=N\NC(=O)c2sc(N)nc2C)cc(OC)c1OC,19.1,-2.6,41.5*,-9.1
CCCCN(C(=O)CSCC(=O)Nc1cccc(C)c1)c1c(N)n(CCCC)c(=O)[nH]c1=O,-2.1,-1.5,0.7,3.4
Cn1c(C(=O)N2CCN(C(=O)c3ccco3)CC2)cc2c(=O)n3ccccc3nc21,-266.3,-452.4,18.9,+
SMILES,CCHF vOTU inh,RecA intein inh,GDH-TPI counter,Mtb FBA inh
COc1ccc(C2=NCCn3cccc32)c(OC)c1,-3.1,-0.3,49.4*,-1.3
O=C(CN1C(=O)S/C(=C\c2cccs2)C1=O)Nc1ccc(O)c(C(=O)O)c1,12.9,1.4,37.8*,-0.4
Cc1ccc(S(=O)(=O)N2CCCCC2)cc1NC(=O)COC(=O)c1ccc(=O)[nH]c1,-4.5,.,2.5,0.2
CC(=O)N=c1c(C#N)cc2c(=O)n3ccccc3nc2n1CCCOC(C)C,-333.4,-121.2,3.8,+
COc1cc(OC)cc(-c2c(C#Cc3ccsc3)c3cc(-c4ccc(OC)c(OC)c4)ccc3n2C)c1,-0.3,.,44.0*,19.3
Cc1cc(N/N=C/c2ccccc2)nc(N)n1,-2.8,-4.3,42.0*,0.8
CCc1nc(Nc2cccc(O)c2)c2oc3ccccc3c2n1,.,2.5,30.9*,4.4
CN(C)c1ccc(/C=C2\SC(=O)N(CCc3nnc(N)s3)C2=O)cc1,2.8,-3.0,31.6*,-22.4
COc1cc(NC(=O)Nc2nc(C(N)C(C)C)cs2)cc(OC)c1OC (centres undefined),-5.5,.,-8.4,-0.2
C[C@H]1C(=O)N(C)CCN1C(=O)c1cccc(OC2CCN(CC(C)(C)C)CC2)c1,7.3,2.2,6.9,0.1
Cc1cc(C)[n+](-c2ccc(F)cc2)c2[nH]c(=O)[nH]c(=O)c12,-368.2,0.0,18.9,+
CCn1c(SCC(=O)c2ccc(NS(=O)(=O)c3ccccc3)cc2)nnc1-c1cccs1,7.2,9.2,34.4*,7.6
Cc1onc(-c2ccccc2Cl)c1C(=O)Nc1cccc(-c2cn3cccnc3n2)c1,.,.,30.9*,128.5*
COc1ccccc1N(C)S(=O)(=O)c1ccc(C)c(C(=O)NC(C)c2ccccn2)c1 (centres undefined),-10.4,.,6.3,7.1
Cc1cc(=O)oc2c(CN3CCC(C)CC3)c(O)c(Cl)cc12,-314.9,-108.1,14.7,+
O=C(Nc1nc2ccccc2n1CCN1CCOCC1)c1ccc(Cn2cc([N+](=O)[O-])cn2)o1,6.2,1.9,47.8*,2.5
Cc1ccccc1-n1c(O)c(C=Nc2ccc(N(C)C)cc2)c(=O)[nH]c1=O,11.2,-2.0,43.4*,-9.3
CCNC(=O)C1(C)CCN(C(=O)c2cccc(Cl)c2)C1 (centres undefined),22.3,.,6.4,-2.5
COc1ccccc1C(=O)NC(=S)Nc1cccc2cc(O)ccc12,14.8,13.0,9.1,2.9
Clc1ccccc1/C=C/C=N/Nc1nc(N2CCOCC2)nc(N2CCOCC2)n1,8.4,-3.1,40.2*,-3.6
O=c1oc2c(CN3CCOCC3)c(O)ccc2c2c1CCC2,-327.5,.,0.0,+
CC(C)(CCl)C(=O)Nc1ccc(OC(F)(F)F)cc1,3.1,0.9,-0.3,1.6
N#CC1=C(N)n2c(s/c(=C\c3ccco3)c2=O)=C(C#N)C1c1ccco1 (centres undefined),17.4,3.8,33.2*,-0.6
CCNC(=S)Nc1ccc(NC(=O)c2ccccc2O)cc1,-11.2,0.6,9.6,12.0
COc1ccccc1/C=C/C=N/n1c(-c2ccncc2)n[nH]c1=S,-8.6,-1.9,31.5*,-3.0
SMILES,CCHF vOTU inh,RecA intein inh,GDH-TPI counter,Mtb FBA inh
COc1c(OC(C)=O)ccc(/C=C/c2ccc3ccccc3n2)c1[N+](=O)[O-],17.8,.,43.1*,-0.9
COc1ccccc1NC(=O)Cn1c2ccc(F)cc2c2nc3n(c(=O)c21)CCS3,13.0,0.4,17.7,8.7
O=c1oc2c(CN3CCN(CCO)CC3)c(O)ccc2cc1-c1ccccn1,-315.2,i,17.5,+
CC(=O)Nc1ccc(N2C(=O)CSC2c2ccccc2)cc1 (centres undefined),3.4,7.9,-6.4,-0.3
COc1ccc(/C=C/C(=O)c2ccc(OC)cc2OC)cc1,4.1,4.1,38.2*,4.6
COc1c(CC=C(C)C)c(O)cc2oc(=O)c3c4ccc(O)cc4oc3c12,.,-29.6,4.9,141.8*
CCC(=O)NCCn1ccc2ccccc21,1.9,0.7,-2.7,-0.5
C/C(=N\NC(=O)C1CCCC1)c1ccc(Cl)cc1Cl,9.9,-0.2,-3.8,1.5
COc1ccc(N2CCN(C(=O)COC(=O)c3ccc(-n4nc(C)cc4C)cc3)CC2)cc1,-2.5,.,1.4,3.5
O=C(/C=C/c1ccccc1Cl)Nc1ccc2c(c1)C(=O)NC2=O,1.6,-1.1,37.0*,12.1
